Assay outcomes deposited in PubChem BioAssay by National Center for Advancing Translational Sciences (NCATS).
IL1B secr inh = qHTS for Inhibitors of Inflammasome Signaling: IL-1-beta AlphaLISA Primary Screen; THP-1 LPS/ATP IL-1B secretion, AlphaLISA, 16 h; hits give low values; activity change, % at 57.5 µM; actives 4.7% (n = 360,000); AID 743279, 2014; in the data active = activity change below about -50%; inconclusive = mostly about -30% to -49%
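THP-1 cells pretreated 1 hr with compounds (up to 57.5 uM final), then stimulated with LPS (250 ng/mL final) plus ATP (1.25 mM final); secreted IL-1B measured by AlphaLISA after 16 hr, decreased signal indicating inhibition.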
HT1080-NT tox = qHTS for induction of synthetic lethality in tumor cells producing 2HG: qHTS for the HT-1080-NT fibrosarcoma cell line | HT-1080-NT fibrosarcoma viability, CellTiter-Glo ATP luminescence, 48 h | Potency, µM (highest dose often 46.1 µM), actives largely listed as cytotoxic | actives 1.6% (n = 360,000);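 note: NT is the 2HG producing partner of a matched IDH1 knockdown line; nearly all actives have a fitted effect of over 55% in size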
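750 cells/well, RPMI + 5% FBS; 2 h settle, compound pin-transfer, 48 h at 37 degrees C. CellTiter-Glo 10 min RT, luminescence. Normalized to DMSO and media-only wells.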
TDP1 cell CPT = qHTS for Inhibitors of human tyrosyl-DNA phosphodiesterase 1 (TDP1): qHTS in cells in presence of CPT; actives 12% (n = 420,000); chicken DT40 Tdp1-/-;hTDP1 cells + 20 nM CPT, ATP luminescence, 48 h; Potency, µM (highest dose often 46.2 µM), most hits filed as inhibitors; note: nearly all actives have a fitted effect of over 55% in size
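Cell growth measured by CellTiter-Glo luminescence after a minimum 48 h, 37 C compound exposure with 20 nM CPT in Tdp1-knockout DT40 cells stably expressing hTDP1, seeded 400/well; qHTS titration format.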
TDP1 cell noCPT = qHTS for Inhibitors of human tyrosyl-DNA phosphodiesterase 1 (TDP1): qHTS in cells in absence of CPT; DT40 Tdp1-/- hTDP1 cells, no CPT, ATP luminescence, 48 h; actives 15% (n = 420,000); Potency, µM (highest dose often 46.2 µM), most hits filed as inhibitors; AID 686978, 2013; note: nearly all actives have a fitted effect of over 55% in size
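Camptothecin absent (DMSO only). Human TDP1-complemented DT40 knockout cells, 400 cells/well, 37 °C for minimum 48 hr; ATP measured via CellTiter-Glo, 30 min dark incubation, luminescence.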
HT1080 IDH1KD tx = qHTS for induction of synthetic lethality in tumor cells producing 2HG: qHTS for the HT-1080-IDH1KD cell line; actives 2% (n = 360,000); AID 686971, 2013; HT-1080 IDH1 knockdown viability, ATP luminescence, 48 h; Potency, µM (doses to about 46.1 µM), hits mostly cytotoxic
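Using the IDH1-knockdown HT-1080 line run in the same batch and compound series as the NT line, viability after 48 h at 37 °C was determined by CellTiter-Glo luminescence and expressed as % activity.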
Of the large screens only hits and unclear results are named; the others gave an inactive call. In the library only some 19% were active in any assay of this set; here they are far more common. Unless noted, calls come from the whole dose curve; as a rule, active = well fitted curve in the direction sought with a large enough effect; inconclusive = small, poorly fitted or top-dose-only effect, or another doubt; inactive = no such curve, though single readings can be large; an effect the other way counts as inactive or inconclusive.

Cc1cc(C)nc(N2CCC(C(=O)N3CCN(c4cc(Cl)ccc4C)CC3)CC2)n1	HT1080-NT tox inconclusive, TDP1 cell CPT inconclusive, TDP1 cell noCPT 18µM, HT1080 IDH1KD tx inconclusive
C=CCN(C)CCCCCCOc1ccc(C(=O)c2ccc(Br)cc2)c(F)c1	TDP1 cell CPT 5µM, TDP1 cell noCPT 5µM (no result: IL1B secr inh, HT1080-NT tox, HT1080 IDH1KD tx)
CCCn1c(SCC(=O)Nc2ccccc2-c2ccccc2)nnc1-c1ccoc1C	TDP1 cell CPT 16µM, TDP1 cell noCPT 10µM
CC(c1ccccc1F)n1cc(C(=O)NCCc2ccco2)nn1 (stereo not drawn)	IL1B secr inh inconclusive, TDP1 cell CPT inconclusive, TDP1 cell noCPT 18µM
CC(C)(C)C(=O)NNC(=O)c1cc(C(C)(C)C)nn1Cc1ccccc1	none
Cn1cnc([N+](=O)[O-])c1Oc1cccc2ccccc12	HT1080-NT tox inconclusive, TDP1 cell CPT inconclusive, TDP1 cell noCPT 29.1µM, HT1080 IDH1KD tx 20.6µM (no result: IL1B secr inh)
N#Cc1cc(Oc2cccc3cccnc23)c(-n2nnc3ccccc32)cc1C#N	IL1B secr inh -59.3, HT1080-NT tox 5.62µM, TDP1 cell CPT 7.08µM, TDP1 cell noCPT 7.94µM, HT1080 IDH1KD tx 6.31µM
COc1ccc(CNc2oc(COc3ccc(Cl)cc3)nc2C#N)cc1	TDP1 cell CPT inconclusive, TDP1 cell noCPT inconclusive
CCn1nccc1NC(=O)c1csc([C@@H]2O[C@H](CO)[C@H](O)[C@H](O)[C@H]2O)n1	HT1080-NT tox inconclusive, TDP1 cell CPT inconclusive, HT1080 IDH1KD tx inconclusive
CC1(C(=O)NS(=O)(=O)c2ccc(F)cc2F)CCN1C(=O)CCc1ccc(Cl)cc1Cl (stereo not drawn)	none
Cn1c(C(=O)NCCN2CCN(Cc3ccccc3)CC2)cc2c(=O)n(C)c3ccccc3c21	TDP1 cell CPT 23µM, TDP1 cell noCPT 23µM
COC(=O)[C@]1(C)CCC[C@]2(C)c3ccc(C(C)C)cc3C(=O)CC12 (stereo partly drawn)	TDP1 cell CPT inconclusive, TDP1 cell noCPT 23µM (no result: IL1B secr inh, HT1080-NT tox, HT1080 IDH1KD tx)
CNC(=O)C1CCC(Cn2c(=O)c3sccc3n(CC(=O)Nc3ccc(C)c(C)c3)c2=O)CC1 (stereo not drawn)	TDP1 cell CPT 9.2µM, TDP1 cell noCPT 9.2µM (no result: IL1B secr inh, HT1080-NT tox, HT1080 IDH1KD tx)
O=C(CSc1nnc2c(Cl)cc(C(F)(F)F)cn12)NCc1ccc(F)cc1	none
CC(C)NC(=O)C1(C)CSCC(=O)N1CCOc1ccccc1 (stereo not drawn)	none
COc1ccc(-c2nc(CSCC(=O)NC3CCCc4ccccc43)c(C)o2)cc1OC (stereo not drawn)	TDP1 cell CPT inconclusive, TDP1 cell noCPT 21µM
COC(=O)c1cc2oc3ccccc3c2n1Cc1nc(-c2cccc(C)c2)oc1C	none (no result: IL1B secr inh, HT1080-NT tox, HT1080 IDH1KD tx)
CCCCCC(=O)Nc1cc(S(=O)(=O)N2CCOCC2)ccc1N1CCCCC1	TDP1 cell CPT inconclusive, TDP1 cell noCPT 21µM
COc1ccc(F)cc1CN1CCN(C(=O)c2ccc(S(=O)(=O)N3CCCCCC3)cc2)CC1	TDP1 cell CPT inconclusive, TDP1 cell noCPT inconclusive
C[C@H](CO)N1C[C@H](C)[C@@H](CN(C)Cc2ccncc2)OCCCC[C@H](C)Oc2ccc(NC(=O)CCCN(C)C)cc2C1=O	none
